In PubChem BioAssay (NCI):
The panel holds about 83,000 compounds, 20% with a hit somewhere; the sample as a whole holds those more often.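 Note: values are percent growth. 100 is the growth of untreated cells, values between 100 and 0 indicate rising inhibition; between -100 and 0 indicates cell death.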 The source made the active and inactive calls. How the source made its calls: active means growth percent below 10; inactive means the rest.

Key:
Test in all cases: NCI-60 one-dose screen, 48 h (100 = growth as untreated, 0 = no growth, -100 = all killed)
Conditions in all cases: 10 µM unless noted
[1] = system: NCI-H23 lung
[2] = system: NCI-H226 lung
[3] = system: NCI-H322M lung
[4] = system: HOP-62 NSCLC
[5] = system: NCI-H460 lung
[6] = system: HOP-92 NSCLC
[7] = system: NCI-H522 lung
[8] = system: A549/ATCC NSCLC
[9] = system: COLO 205 colon
[10] = system: DU-145 prostate
[11] = system: K-562 leukemia
[12] = system: MALME-3M melanoma
[13] = system: MDA-MB-231 breast
[14] = system: RXF 393 renal
[15] = system: SF-268 CNS
[16] = system: SF-295 CNS
[17] = system: SF-539 CNS
[18] = system: UACC-257 melanoma
[19] = system: M14 melanoma
[20] = system: 786-0 renal

Measured: growth

Cc1cc(=O)oc2cc(Oc3nc(-c4ccc(Cl)cc4)cn4c(-c5ccc(Cl)cc5)cnc34)ccc12
inactive: [1] 78.1% | [2] 93% | [3] 95.9% | [4] 99.7% | [5] 93.3% | [6] 91% | [7] 95.8% | [8] 101% | [9] 97.5% | [10] 69.6% | [11] 85.1% | [12] 43.6% | [13] 73.3% | [14] 70.5% | [15] 95.9% | [16] 120% | [17] 91.8% | [18] 88.3% | [19] 64.2%

CC[C@H](Nc1cc(C)nc(N)n1)c1nc2cccc(NCc3ccc(C(=O)NO)cc3)c2c(=O)n1-c1ccccc1
active: [1] -6.84% | [6] -3.07% | [7] -63.7% | [9] -51.8% | [13] 0.273% | [14] -6% | [17] -20.6%
inactive: [2] 64.7% | [3] 47.7% | [4] 34.5% | [5] 30.1% | [8] 60.1% | [20] 44.1% | [10] 36.4% | [12] 37.6% | [15] 27.6% | [16] 64.2% | [18] 12.3% | [19] 16.3%

C[C@@H]1CC[C@@H]2[C@@H]1[C@H](OC(=O)/C=C/c1ccccc1)[C@]1(c3ccccc3)C[C@@H](OC(=O)CO)[C@@]2(C)O1
inactive: [1] 102% | [2] 88.8% | [3] 88% | [4] 101% | [5] 92% | [6] 78.8% | [7] 88.5% | [8] 80.2% | [20] 98% | [9] 107% | [10] 102% | [12] 108% | [13] 97.2% | [14] 60.6% | [15] 52.5% | [16] 96.4% | [17] 102% | [18] 86% | [19] 105%

COC(/C=C/c1ccc([N+](=O)[O-])cc1)OC
inactive: [1] 96.5% | [2] 106% | [3] 101% | [4] 114% | [5] 112% | [6] 85% | [7] 86.9% | [8] 95.4% | [9] 110% | [10] 119% | [11] 105% | [12] 109% | [13] 91.2% | [14] 87.5% | [15] 106% | [16] 106% | [18] 90.8% | [19] 77.2%

CN1CCN(Cc2ccc(NC(=O)c3[nH]ncc3Nc3ncnc4c3CCC4)cc2)CC1
active: [1] 5.19% | [2] 9.05% | [5] 6.72% | [6] -33% | [9] -37.5% | [10] 5.56% | [11] 6.23% | [12] 4.81% | [13] -11.8% | [14] -49.7% | [15] 4.07% | [17] -37.8%
inactive: [3] 16.5% | [4] 22.6% | [7] 13.7% | [8] 17.2% | [16] 31.2% | [18] 37.7% | [19] 21.7%

O=C(CO[N+](=O)[O-])Nc1ccc(C(=O)/C=C/c2ccc(Cl)cc2)cc1
active: [1] 5.49% | [19] 3.46%
inactive: [2] 81.7% | [3] 71.5% | [4] 94.1% | [5] 84.9% | [6] 66.8% | [7] 38.7% | [8] 67.6% | [20] 75% | [9] 36.1% | [10] 79.9% | [12] 79.1% | [13] 55% | [14] 72.5% | [15] 44.9% | [16] 105% | [18] 61.2%

COc1ccc2nc3cc(Cl)ccc3c(N3CCN(c4ccnc(N5CCOCC5)n4)CC3)c2c1
inactive: [1] 46.1% | [2] 89.2% | [3] 94.4% | [4] 71.5% | [5] 76.5% | [6] 56.3% | [8] 95.2% | [20] 92.8% | [9] 31.1% | [10] 24.2% | [12] 80.3% | [13] 45.1% | [15] 45.3% | [16] 88.7% | [18] 76.9% | [19] 86.6%
active: [7] -51.4% | [14] 8.55%

COc1ccc(CCN2CCCn3c2nc2ccccc2c3=O)cc1
inactive: [1] 32.7% | [2] 37.3% | [3] 45.4% | [4] 48.1% | [5] 10.7% | [6] 46.5% | [7] 12.2% | [8] 28.6% | [10] 16.4% | [11] 13.1% | [12] 59.8% | [13] 42.5% | [15] 56.9% | [16] 20.4% | [18] 81.3% | [19] 21.4%
active: [9] -10.2% | [14] -0.0509% | [17] -16.3%

CS(=O)(=O)c1ccc(-c2cnc3ccc(-c4cccc(S(C)(=O)=O)c4)nn23)cc1
inactive: [1] 44% | [2] 65.1% | [3] 32.8% | [4] 59.2% | [5] 21.4% | [6] 16% | [7] 58.4% | [8] 31% | [9] 46.2% | [10] 27.9% | [11] 46.9% | [12] 35.3% | [13] 49.4% | [15] 36.3% | [16] 53.7% | [17] 24% | [18] 58.1% | [19] 42.8%
active: [14] 9.52%
